A short description of this experiment: chemical genetic growth profiling, strain panel (AID 1159580).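 Note: tested at 20 µM; growth read once vehicle control cultures reached saturation at 30 °C; 1 = growth at the plate median or of vehicle wells.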 The note with it: growth OD.
Setting [1] is: S. cerevisiae deletion strains, locus YAL013W, strain DEP1, stronger effect = lower value.
Where [2] appears, read: S. cerevisiae deletion strains, locus YBR229C, strain ROT2, stronger effect = lower value.
The mark [3] stands for this setting: S. cerevisiae deletion strains, locus YDL101C, strain DUN1, stronger effect = lower value.
Setting [4] is: S. cerevisiae deletion strains, locus YDR150W, strain NUM1, stronger effect = lower value.
[5] abbreviates: S. cerevisiae deletion strains, locus YEL061C, strain CIN8, stronger effect = lower value.
[6] abbreviates: S. cerevisiae deletion strains, locus YGR078C, strain PAC10, stronger effect = lower value.
Where [7] appears, read: S. cerevisiae deletion strains, locus YHR030C, strain SLT2, stronger effect = lower value.
Where [8] appears, read: S. cerevisiae deletion strains, locus YHR087W, strain rtc3, stronger effect = lower value.
[9] abbreviates: S. cerevisiae deletion strains, locus YJL187C, strain SWE1, stronger effect = lower value.
Setting [10] is: S. cerevisiae deletion strains, locus YJR043C, strain POL32, stronger effect = lower value.
Setting [11] is: S. cerevisiae deletion strains, locus YJR075W, strain HOC1, stronger effect = lower value.
Setting [12] is: S. cerevisiae deletion strains, locus YKL190W, strain CNB1, stronger effect = lower value.
Setting [13] is: S. cerevisiae deletion strains, locus YLR039C, strain RIC1, stronger effect = lower value.
[14] abbreviates: S. cerevisiae deletion strains, locus YLR058C, strain SHM2 (second series), stronger effect = lower value.
[15] abbreviates: S. cerevisiae deletion strains, locus YLR085C, strain ARP6, stronger effect = lower value.
[16] abbreviates: S. cerevisiae deletion strains, locus YLR262C, strain YPT6, stronger effect = lower value.
Where [17] appears, read: S. cerevisiae deletion strains, locus YML094W, strain GIM5, stronger effect = lower value.
Where [18] appears, read: S. cerevisiae deletion strains, locus YMR219W, strain ESC1, stronger effect = lower value.
The mark [19] stands for this setting: S. cerevisiae deletion strains, locus YMR263W, strain SAP30, stronger effect = lower value.
Setting [20] is: S. cerevisiae deletion strains, locus YNL153C, strain GIM3, stronger effect = lower value.
Where [21] appears, read: S. cerevisiae deletion strains, locus YNL298W, strain CLA4 (second series), stronger effect = lower value.
[22] abbreviates: S. cerevisiae deletion strains, locus YNL322C, strain KRE1, stronger effect = lower value.
Where [23] appears, read: S. cerevisiae deletion strains, locus YNR030W, strain Alg12, stronger effect = lower value.
Setting [24] is: S. cerevisiae deletion strains, locus YPL055C, strain LGE1, stronger effect = lower value.
Where [25] appears, read: S. cerevisiae deletion strains, locus YPL241C, strain CIN2, stronger effect = lower value.
The mark [26] stands for this setting: S. cerevisiae deletion strains, locus YPR135W, strain CTF4, stronger effect = lower value.
Setting [27] is: S. cerevisiae deletion strains, locus YGR229C, strain SMI1, stronger effect = lower value.

Structures are written as SMILES. Hit rate of the full screen: of about 5,500 compounds, about 2,000 (36%) were called active. Roughly 18% stayed inconclusive and do not appear here. Some of the results follow. A number with no mark means an inactive call. Cut-off read from the data, not from the text of the source: active = normalized growth mostly below about 0.91 (no sharp cut-off); inconclusive = no clear call, values can overlap the other calls; inactive = mostly above about 0.92.

With `COc1ccccc1N1CCN(S(=O)(=O)c2cc(C)c(Cl)cc2C)CC1`, the normalized growth is 0.985 under setting [1]; 0.991 under setting [2]; 0.957 under setting [3]; 0.958 under setting [4]; 0.994 under setting [5]; 0.97 under setting [6]. Also, the normalized growth under setting [7] was 1.01; the normalized growth under setting [8] is 0.959; the normalized growth under setting [9] was 0.991; the normalized growth under setting [10] is 1; the normalized growth under setting [11] was 0.989; the normalized growth under setting [12] was 0.987. The normalized growth is, setting by setting: under setting [13], 0.981; under setting [14], 0.988; under setting [15], 1.01; under setting [16], 0.976; under setting [17], 0.958; under setting [18], 1. For the same compound, the normalized growth under setting [19] is 1; the normalized growth under setting [20] was 0.996; the normalized growth under setting [21] is 0.982; the normalized growth under setting [22] was 0.994; the normalized growth under setting [23] is 0.982; the normalized growth under setting [24] is 0.953. For the same compound, the normalized growth is 1.06 under setting [25]; 0.874 under setting [26]; 0.985 (S. cerevisiae strains, strain wild type, stronger effect = lower value).
For `CC1=C(OS(=O)(=O)c2cc(C)c(Cl)cc2Cl)C(=O)CC1`, the normalized growth was 0.993 under setting [1]; 0.956 under setting [2]; 0.968 under setting [3]; 0.986 under setting [4]; 1 under setting [5]; 0.98 under setting [6]. The normalized growth is, setting by setting: under setting [27], 0.968; under setting [7], 0.85; under setting [8], 0.974; under setting [9], 0.986; under setting [10], 0.991; under setting [11], 0.984. For the same compound, the normalized growth reads like this: under setting [12], 0.976; under setting [13], 0.849; under setting [14], 0.968; under setting [15], 0.955; under setting [16], 0.866; under setting [17], 1. Moreover, the normalized growth under setting [18] was 0.985; the normalized growth under setting [19] is 0.977; the normalized growth under setting [20] was 0.971; the normalized growth under setting [21] was 0.914; the normalized growth under setting [22] was 0.97; the normalized growth under setting [23] is 0.968. Moreover, the normalized growth is 0.897 (S. cerevisiae deletion strains, locus YOL006C, strain TOP1, stronger effect = lower value); 1.24 [resistant] (active) under setting [24]; 0.98 under setting [25]; 0.87 under setting [26].
Consider `c1ccc2sc(C3(N4CCCCC4)CCCCC3)cc2c1`, for which the normalized growth reads like this: under setting [1], 0.964; (S. cerevisiae deletion strains, locus YAL040C, strain CLN3, stronger effect = lower value) 1.01; (S. cerevisiae deletion strains, locus YCL061C, strain MRC1 (second series), stronger effect = lower value) 0.995; under setting [4], 1; (S. cerevisiae deletion strains, locus YDR363W, strain ESC2, stronger effect = lower value) 0.937; (S. cerevisiae deletion strains, locus YER002W, strain NOP16, stronger effect = lower value) 1.01. Also, the normalized growth is, setting by setting: under setting [6], 0.983; under setting [27], 0.93; under setting [19], 1; (S. cerevisiae deletion strains, locus YMR307W, strain GAS1, stronger effect = lower value) 0.976; (S. cerevisiae deletion strains, locus YNL128W, strain TEP1, stronger effect = lower value) 0.988; under setting [20], 1.01. The normalized growth is 1.03 (S. cerevisiae deletion strains, locus YNL175C, strain NOP13, stronger effect = lower value); 0.986 (S. cerevisiae deletion strains, locus YNL197C, strain WHI3, stronger effect = lower value); 1 (S. cerevisiae deletion strains, locus YNL224C, strain SQS1, stronger effect = lower value); 1.04 (S. cerevisiae deletion strains, locus YOR083W, strain WHI5 (second series), stronger effect = lower value); 0.907 under setting [24].

These data come from PubChem BioAssay AID1159580 (chemical genetic matrix, 2015).
